In assay [1] the target is T1, Mitogen-activated protein kinase 12 (Homo sapiens) (UniProt P53778).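 Also: values are averaged p38gamma kinase inhibition readings, compounds tested at 1 µM.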
T1 sequence (whole entry): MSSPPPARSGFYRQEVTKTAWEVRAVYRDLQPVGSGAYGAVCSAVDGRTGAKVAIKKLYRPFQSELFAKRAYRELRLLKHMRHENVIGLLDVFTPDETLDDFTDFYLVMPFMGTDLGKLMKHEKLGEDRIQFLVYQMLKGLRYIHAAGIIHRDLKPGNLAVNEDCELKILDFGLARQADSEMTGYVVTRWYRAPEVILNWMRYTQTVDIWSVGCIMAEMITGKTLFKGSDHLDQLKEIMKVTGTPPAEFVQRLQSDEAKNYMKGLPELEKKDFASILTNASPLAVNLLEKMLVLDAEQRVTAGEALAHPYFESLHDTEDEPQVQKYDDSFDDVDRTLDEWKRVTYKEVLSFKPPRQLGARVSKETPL
As to conditions: at 1 µM.

Assay [2] concerns the target SRSF protein kinase 1 (Homo sapiens) (UniProt Q96SB4). As to conditions: at 0.1 µM.
For assay [3] the target is unchanged. As to conditions: at 1 µM.
Assay [4] concerns the target Phosphatidylinositol 4,5-bisphosphate 3-kinase catalytic subunit alpha isoform (Homo sapiens) (UniProt P42336). As to conditions: at 0.1 µM.
Assay [5] has the same target. As to conditions: at 1 µM.
The target of assay [6] is T2, Phosphatidylinositol 4,5-bisphosphate 3-kinase catalytic subunit delta isoform (Homo sapiens) (UniProt O00329).
T2 sequence (whole entry): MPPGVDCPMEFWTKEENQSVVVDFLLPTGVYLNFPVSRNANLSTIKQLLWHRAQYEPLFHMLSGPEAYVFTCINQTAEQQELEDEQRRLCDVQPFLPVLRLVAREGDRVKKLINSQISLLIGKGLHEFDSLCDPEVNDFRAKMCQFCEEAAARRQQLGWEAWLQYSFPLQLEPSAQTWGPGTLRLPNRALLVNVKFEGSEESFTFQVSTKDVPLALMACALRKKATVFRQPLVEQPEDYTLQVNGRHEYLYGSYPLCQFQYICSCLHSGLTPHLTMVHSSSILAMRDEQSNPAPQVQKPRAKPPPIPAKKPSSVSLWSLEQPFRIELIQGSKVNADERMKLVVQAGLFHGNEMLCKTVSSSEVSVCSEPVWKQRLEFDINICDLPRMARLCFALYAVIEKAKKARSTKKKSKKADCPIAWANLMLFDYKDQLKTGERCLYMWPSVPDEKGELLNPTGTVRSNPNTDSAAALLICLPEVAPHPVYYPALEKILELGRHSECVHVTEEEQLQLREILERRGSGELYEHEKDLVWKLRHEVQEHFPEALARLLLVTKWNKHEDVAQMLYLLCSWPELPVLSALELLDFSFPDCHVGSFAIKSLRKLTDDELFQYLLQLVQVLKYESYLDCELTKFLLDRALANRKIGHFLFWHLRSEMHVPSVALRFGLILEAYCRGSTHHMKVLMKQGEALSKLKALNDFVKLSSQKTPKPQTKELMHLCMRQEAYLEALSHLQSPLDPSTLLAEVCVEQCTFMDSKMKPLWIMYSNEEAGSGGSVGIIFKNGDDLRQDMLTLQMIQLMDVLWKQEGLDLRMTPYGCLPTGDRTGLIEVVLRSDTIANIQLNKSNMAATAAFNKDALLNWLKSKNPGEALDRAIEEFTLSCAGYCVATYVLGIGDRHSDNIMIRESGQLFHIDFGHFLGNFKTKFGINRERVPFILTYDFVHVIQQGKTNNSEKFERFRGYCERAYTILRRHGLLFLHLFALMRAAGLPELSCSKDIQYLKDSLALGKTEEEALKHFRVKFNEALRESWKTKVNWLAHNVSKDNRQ
The note with it: at 0.1 µM.

Assay [7] deals with T2, Phosphatidylinositol 4,5-bisphosphate 3-kinase catalytic subunit delta isoform (Homo sapiens). As to conditions: at 1 µM.
For assay [8], the target named is Phosphatidylinositol 4-kinase beta (Homo sapiens) (UniProt Q9UBF8). The note with it: at 0.1 µM.
For assay [9] the target is unchanged. As to conditions: at 1 µM.
Assay [10] addresses Sphingosine kinase 1 (Homo sapiens) (UniProt Q9NYA1). The note with it: at 0.1 µM.
Assay [11] has the same target. The note with it: at 1 µM.
Assay [12] addresses T3, Sphingosine kinase 2 (Homo sapiens) (UniProt Q9NRA0).
T3 sequence (whole entry): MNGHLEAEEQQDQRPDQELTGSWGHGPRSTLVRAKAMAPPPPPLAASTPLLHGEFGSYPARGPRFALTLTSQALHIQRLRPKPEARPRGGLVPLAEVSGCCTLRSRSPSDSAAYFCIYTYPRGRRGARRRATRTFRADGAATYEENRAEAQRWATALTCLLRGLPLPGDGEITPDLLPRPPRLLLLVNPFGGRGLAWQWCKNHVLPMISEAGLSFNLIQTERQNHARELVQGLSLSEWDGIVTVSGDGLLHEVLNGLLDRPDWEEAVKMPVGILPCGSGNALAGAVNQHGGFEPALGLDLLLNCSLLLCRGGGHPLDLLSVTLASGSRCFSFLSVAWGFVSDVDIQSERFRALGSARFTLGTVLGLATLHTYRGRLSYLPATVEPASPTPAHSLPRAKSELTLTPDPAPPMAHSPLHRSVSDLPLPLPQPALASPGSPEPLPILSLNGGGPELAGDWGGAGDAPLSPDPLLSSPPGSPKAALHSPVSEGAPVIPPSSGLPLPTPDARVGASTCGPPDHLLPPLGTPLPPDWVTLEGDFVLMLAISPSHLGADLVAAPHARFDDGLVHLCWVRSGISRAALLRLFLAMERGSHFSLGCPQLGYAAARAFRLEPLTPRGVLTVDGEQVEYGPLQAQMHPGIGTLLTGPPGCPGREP
As to conditions: at 0.1 µM.

Assay [13] addresses T3, Sphingosine kinase 2 (Homo sapiens). As to conditions: at 1 µM.
The target in assay [14] is Casein kinase II subunit alpha (Homo sapiens) (UniProt P68400). As to conditions: at 0.1 µM.
Assay [15] has the same target. As to conditions: at 1 µM.
Assay [16] has as its target T4, Inhibitor of nuclear factor kappa-B kinase subunit alpha (Homo sapiens) (UniProt O15111).
T4 sequence (whole entry): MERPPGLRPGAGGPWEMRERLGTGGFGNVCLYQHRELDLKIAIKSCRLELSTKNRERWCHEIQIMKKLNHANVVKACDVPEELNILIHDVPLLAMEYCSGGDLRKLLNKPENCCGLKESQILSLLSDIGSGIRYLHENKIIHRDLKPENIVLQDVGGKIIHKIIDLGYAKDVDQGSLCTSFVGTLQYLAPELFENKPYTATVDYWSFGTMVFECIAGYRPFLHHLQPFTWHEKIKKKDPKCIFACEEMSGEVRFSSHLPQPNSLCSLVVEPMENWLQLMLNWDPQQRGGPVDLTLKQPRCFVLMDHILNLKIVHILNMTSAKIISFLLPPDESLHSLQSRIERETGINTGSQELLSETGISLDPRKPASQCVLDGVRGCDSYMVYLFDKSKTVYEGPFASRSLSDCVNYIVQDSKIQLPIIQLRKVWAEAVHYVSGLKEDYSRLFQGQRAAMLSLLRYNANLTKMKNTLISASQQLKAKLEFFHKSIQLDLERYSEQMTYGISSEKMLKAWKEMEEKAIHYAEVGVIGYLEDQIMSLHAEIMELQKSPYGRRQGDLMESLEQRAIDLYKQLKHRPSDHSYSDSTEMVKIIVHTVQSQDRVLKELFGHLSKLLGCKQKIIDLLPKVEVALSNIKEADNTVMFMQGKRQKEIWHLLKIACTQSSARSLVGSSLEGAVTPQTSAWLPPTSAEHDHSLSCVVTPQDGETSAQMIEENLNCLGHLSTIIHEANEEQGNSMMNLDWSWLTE
As to conditions: at 0.1 µM.

The target in assay [17] is T4, Inhibitor of nuclear factor kappa-B kinase subunit alpha (Homo sapiens). The note with it: at 1 µM.
Assay [18] deals with T5, Inhibitor of nuclear factor kappa-B kinase subunit beta (Homo sapiens) (UniProt O14920).
T5 sequence (whole entry): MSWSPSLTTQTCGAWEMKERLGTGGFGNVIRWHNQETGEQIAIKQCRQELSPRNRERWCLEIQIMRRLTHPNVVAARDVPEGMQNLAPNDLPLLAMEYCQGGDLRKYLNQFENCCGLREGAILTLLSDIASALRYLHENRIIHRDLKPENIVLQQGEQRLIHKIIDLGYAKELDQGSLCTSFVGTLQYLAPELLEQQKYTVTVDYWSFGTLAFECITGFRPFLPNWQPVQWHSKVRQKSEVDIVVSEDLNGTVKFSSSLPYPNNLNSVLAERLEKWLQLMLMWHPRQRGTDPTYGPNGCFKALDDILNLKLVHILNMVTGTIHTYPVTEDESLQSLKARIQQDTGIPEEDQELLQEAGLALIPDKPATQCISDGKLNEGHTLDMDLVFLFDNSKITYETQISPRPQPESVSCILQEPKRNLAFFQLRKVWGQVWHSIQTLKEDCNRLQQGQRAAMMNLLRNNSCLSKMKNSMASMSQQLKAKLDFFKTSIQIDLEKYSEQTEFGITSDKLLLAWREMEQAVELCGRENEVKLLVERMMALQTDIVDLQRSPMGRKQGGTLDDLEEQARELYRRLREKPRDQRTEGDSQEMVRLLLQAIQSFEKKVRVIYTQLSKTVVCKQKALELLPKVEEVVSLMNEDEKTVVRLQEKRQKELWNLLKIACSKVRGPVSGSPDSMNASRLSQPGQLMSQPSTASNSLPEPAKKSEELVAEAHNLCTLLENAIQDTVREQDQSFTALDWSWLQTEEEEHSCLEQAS
The note with it: at 0.1 µM.

Assay [19] addresses T5, Inhibitor of nuclear factor kappa-B kinase subunit beta (Homo sapiens). As to conditions: at 1 µM.
Assay [20] deals with T6, Inhibitor of nuclear factor kappa-B kinase subunit epsilon (Homo sapiens) (UniProt Q14164).
T6 sequence (whole entry): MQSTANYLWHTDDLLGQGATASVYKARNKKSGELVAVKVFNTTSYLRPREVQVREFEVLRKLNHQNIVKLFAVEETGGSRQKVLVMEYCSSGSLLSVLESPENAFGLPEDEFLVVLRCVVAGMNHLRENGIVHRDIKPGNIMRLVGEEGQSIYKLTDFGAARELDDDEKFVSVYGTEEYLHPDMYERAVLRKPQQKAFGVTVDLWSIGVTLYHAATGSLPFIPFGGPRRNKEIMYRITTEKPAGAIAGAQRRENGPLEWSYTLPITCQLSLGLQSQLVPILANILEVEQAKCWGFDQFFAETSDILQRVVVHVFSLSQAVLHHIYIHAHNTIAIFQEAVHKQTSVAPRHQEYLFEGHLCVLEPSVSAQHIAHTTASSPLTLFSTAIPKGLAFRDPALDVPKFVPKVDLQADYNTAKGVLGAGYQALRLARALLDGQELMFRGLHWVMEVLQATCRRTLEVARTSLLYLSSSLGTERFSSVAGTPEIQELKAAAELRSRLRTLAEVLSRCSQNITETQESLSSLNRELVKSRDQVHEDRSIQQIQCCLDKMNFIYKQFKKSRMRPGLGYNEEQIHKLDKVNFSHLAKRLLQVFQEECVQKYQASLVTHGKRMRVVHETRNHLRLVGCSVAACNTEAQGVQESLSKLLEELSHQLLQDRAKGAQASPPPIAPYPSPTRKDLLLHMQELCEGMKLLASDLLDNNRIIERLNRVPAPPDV
The note with it: at 0.1 µM.

Structures are written as SMILES.

Sphingosine kinase 1 (Homo sapiens), sequence (Q9NYA1 whole entry): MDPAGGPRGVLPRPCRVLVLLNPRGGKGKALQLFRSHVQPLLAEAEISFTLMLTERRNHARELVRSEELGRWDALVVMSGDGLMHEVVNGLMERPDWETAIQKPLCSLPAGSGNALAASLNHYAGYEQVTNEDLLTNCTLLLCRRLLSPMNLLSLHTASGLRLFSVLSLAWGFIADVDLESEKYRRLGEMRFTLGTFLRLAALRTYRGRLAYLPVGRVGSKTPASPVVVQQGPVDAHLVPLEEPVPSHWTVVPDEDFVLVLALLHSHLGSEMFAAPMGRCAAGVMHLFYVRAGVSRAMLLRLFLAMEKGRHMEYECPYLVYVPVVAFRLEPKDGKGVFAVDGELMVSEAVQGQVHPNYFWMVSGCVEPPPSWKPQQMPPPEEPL
Casein kinase II subunit alpha (Homo sapiens), sequence (P68400 whole entry, looked up): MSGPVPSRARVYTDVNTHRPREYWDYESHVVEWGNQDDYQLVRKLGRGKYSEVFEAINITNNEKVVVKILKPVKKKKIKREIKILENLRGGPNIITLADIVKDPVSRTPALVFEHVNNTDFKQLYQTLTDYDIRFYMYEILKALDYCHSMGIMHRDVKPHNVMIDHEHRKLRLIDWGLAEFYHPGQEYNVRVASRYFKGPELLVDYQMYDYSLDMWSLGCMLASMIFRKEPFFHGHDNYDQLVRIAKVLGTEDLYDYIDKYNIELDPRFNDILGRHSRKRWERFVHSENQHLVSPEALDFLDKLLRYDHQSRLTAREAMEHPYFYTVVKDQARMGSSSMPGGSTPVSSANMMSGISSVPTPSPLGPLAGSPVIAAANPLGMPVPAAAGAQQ
Phosphatidylinositol 4-kinase beta (Homo sapiens), sequence (Q9UBF8 2-816 limits assumed): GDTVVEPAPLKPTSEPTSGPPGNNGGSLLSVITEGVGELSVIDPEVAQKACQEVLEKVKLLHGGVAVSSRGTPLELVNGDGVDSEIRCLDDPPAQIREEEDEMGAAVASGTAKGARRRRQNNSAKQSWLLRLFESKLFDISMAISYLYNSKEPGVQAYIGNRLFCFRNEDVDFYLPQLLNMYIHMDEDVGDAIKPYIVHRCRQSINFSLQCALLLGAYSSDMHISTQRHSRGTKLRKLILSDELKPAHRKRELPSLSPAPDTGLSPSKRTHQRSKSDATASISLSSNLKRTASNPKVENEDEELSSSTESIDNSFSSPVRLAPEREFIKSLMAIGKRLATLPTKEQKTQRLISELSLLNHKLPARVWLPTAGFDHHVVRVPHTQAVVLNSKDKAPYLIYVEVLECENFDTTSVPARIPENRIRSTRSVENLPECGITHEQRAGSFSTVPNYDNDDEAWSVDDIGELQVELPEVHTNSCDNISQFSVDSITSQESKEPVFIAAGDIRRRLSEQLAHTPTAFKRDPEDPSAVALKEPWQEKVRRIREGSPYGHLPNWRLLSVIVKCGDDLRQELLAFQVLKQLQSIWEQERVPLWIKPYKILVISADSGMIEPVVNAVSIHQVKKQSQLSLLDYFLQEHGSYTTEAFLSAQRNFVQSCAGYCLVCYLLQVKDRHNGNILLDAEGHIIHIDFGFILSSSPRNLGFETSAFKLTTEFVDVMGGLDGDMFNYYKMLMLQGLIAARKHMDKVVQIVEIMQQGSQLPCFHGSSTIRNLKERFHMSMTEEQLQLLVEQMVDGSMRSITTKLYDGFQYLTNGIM
Phosphatidylinositol 4,5-bisphosphate 3-kinase catalytic subunit alpha isoform (Homo sapiens), sequence (P42336 whole entry, canonical isoform): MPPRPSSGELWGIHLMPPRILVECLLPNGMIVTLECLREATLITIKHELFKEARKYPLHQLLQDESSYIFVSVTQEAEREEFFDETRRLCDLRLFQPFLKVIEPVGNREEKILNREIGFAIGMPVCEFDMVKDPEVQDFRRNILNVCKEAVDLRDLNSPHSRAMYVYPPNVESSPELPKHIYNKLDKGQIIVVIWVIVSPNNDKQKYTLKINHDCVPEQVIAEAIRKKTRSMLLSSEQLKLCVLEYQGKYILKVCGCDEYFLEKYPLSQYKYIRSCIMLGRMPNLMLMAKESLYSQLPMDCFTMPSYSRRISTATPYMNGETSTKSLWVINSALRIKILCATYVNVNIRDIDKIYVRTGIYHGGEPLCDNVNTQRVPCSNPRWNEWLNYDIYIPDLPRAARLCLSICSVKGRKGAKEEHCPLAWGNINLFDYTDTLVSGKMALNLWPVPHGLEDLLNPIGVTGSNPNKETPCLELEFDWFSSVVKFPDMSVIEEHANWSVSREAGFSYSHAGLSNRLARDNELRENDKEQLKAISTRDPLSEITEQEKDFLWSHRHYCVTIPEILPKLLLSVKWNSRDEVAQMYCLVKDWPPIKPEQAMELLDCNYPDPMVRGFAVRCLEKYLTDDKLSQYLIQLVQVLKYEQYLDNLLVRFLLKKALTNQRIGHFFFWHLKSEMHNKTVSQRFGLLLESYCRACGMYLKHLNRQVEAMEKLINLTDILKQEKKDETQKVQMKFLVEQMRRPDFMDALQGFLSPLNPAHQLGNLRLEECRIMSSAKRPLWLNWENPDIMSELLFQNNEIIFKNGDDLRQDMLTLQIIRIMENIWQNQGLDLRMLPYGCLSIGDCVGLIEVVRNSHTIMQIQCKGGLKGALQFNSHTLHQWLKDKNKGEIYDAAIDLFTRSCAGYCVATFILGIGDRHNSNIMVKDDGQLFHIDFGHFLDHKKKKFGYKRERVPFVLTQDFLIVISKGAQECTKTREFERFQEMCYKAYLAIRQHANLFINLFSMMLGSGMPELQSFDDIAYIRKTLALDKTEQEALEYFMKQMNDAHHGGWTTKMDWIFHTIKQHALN
SRSF protein kinase 1 (Homo sapiens), sequence (Q96SB4 whole entry): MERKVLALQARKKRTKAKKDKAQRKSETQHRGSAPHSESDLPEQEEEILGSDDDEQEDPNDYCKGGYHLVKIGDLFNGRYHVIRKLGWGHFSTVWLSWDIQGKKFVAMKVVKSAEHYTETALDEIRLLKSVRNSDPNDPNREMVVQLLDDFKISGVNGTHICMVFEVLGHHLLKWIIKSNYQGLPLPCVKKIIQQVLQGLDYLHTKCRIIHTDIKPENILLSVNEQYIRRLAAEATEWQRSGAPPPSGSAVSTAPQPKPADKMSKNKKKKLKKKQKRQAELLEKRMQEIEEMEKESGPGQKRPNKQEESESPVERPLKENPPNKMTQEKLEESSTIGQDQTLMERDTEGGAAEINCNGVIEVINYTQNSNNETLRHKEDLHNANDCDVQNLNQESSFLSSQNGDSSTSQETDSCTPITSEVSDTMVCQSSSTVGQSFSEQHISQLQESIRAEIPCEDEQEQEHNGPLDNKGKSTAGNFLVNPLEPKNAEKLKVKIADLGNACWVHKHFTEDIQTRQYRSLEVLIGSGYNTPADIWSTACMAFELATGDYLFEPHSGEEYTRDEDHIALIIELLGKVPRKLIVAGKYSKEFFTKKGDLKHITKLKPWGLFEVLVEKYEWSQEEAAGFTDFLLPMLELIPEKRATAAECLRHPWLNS

Take `Fc1cccc(COc2ccc(Nc3ncnc4cc(-c5ccc[nH]5)sc34)cc2Cl)c1`: the inhibition was 2.1% in [1]; -1.71% in assay [2]; -1.58% in assay [3]; 3.58% in [4]; 10.8% in assay [5]; 2.77% in [6]. Also, the inhibition in assay [7] is 9.44%; in [8], -8.05%; in assay [9], 2.94%; in assay [10], 1.48%; in [11] it was 4.94%; in [12], 0.87%. For the same compound, the inhibition in assay [13] was -0.25%; in assay [14], 1.61%; in [15] it was 2.66%; in assay [16] it was 2.16%; in assay [17], 1.99%; in assay [18], 2.5%. Also, the inhibition was determined as 1.35% in assay [19] and 2.66% in assay [20].

Consider `Cc1nnc(-c2ccc(C)c(-c3ccc(C(=O)Nc4cccc(C#N)c4)cc3)c2)o1`, for which the inhibition in [1] was 1.19%; in assay [2], -1.96%; in assay [3], -1.67%; in assay [4], 2.12%; in [5] it was 1.71%; in [6] it was 1.98%. Besides, the inhibition in assay [7] is 1.12%; in assay [8], -1.86%; in [9], 0.49%; in [10] it was -2.17%; in [11], 0%; in assay [12] it was 0%. For the same compound, the inhibition in assay [13] stood at 1.55%; in assay [14], 1.51%; in assay [15] it was 6.5%; in assay [16], 7.7%; in assay [17], 4%; in [18], 3.09%. The inhibition in assay [19] worked out at 8.71%; in assay [20], 3.28%.

Values taken from ChEMBL document CHEMBL1961873, “Compounds: GSK PKIS; Assays: Nanosyn kinase panel” (2012).
